In PubChem BioAssay AID651640 (Broad Institute, 2012):
Out of some 350,000 compounds screened, about 6,000 (1.7%) were called active. Roughly 5% stayed inconclusive and do not appear here. This is one part of a sample in which actives are shown more often than they occur. No stated cut-off is given here; in the data, active means CPE inhibition above about 20% (passing the limit was not always enough); inconclusive means no clear call, values can overlap the other calls; tested in BHK-21 cells.

assay: protection of cells from dengue 2 killing – plate reader, single concentration, primary screen (AID 651640); settings: DENV2-infected cells, cytopathic effect rescue, at 9.99 µM, active compounds read high;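 further: 0% = median of neutral control wells and 100% = median of positive control wells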

| SMILES | CPE inhibition |
| --- | --- |
| CCCNC(=O)C[C@@H]1CC[C@@H]2[C@H](COc3ccc(NC(=O)C4CCOCC4)cc3C(=O)N2C)O1 | 11.7% (inactive) |
| C[C@@H]1CN([C@H](C)CO)C(=O)c2cc(-c3ccc(C#N)cc3)cnc2O[C@@H]1CN(C)C(=O)Nc1ccccc1 | -5.47% (inactive) |
| O=C(C[C@H]1C=C[C@H](NC(=O)c2cccc(F)c2)[C@@H](CO)O1)NCc1ccc(Oc2ccccc2)cc1 | -9.22% (inactive) |
| CC(C)CC#Cc1cnc2c(c1)C(=O)N([C@@H](C)CO)C[C@H](C)[C@@H](CN(C)C(=O)c1ccc(F)cc1)O2 | -4.54% (inactive) |
| CNC[C@@H]1Oc2c(NC(=O)Nc3ccc(F)cc3)cccc2C(=O)N([C@@H](C)CO)C[C@@H]1C | 0.246% (inactive) |
| CCC(=O)N1CCCCN2[C@H](CO)[C@@H](c3ccc(-c4cccnc4)cc3)[C@H]2C1 | -0.425% (inactive) |
| Cc1cc(F)ccc1S(=O)(=O)Nc1ncnc2scc(-c3ccc(F)cc3)c12 | 46.8% (active) |
| COc1cccc(S(=O)(=O)N[C@H]2C=C[C@H](CC(=O)NCc3ccc(Cl)cc3)O[C@@H]2CO)c1 | 23.8% (active) |
| CO[C@@H]1CN(C)C(=O)c2cc(NC(=O)C3CCOCC3)ccc2OC[C@H](C)N(Cc2cccnc2)C[C@@H]1C | -1.61% (inactive) |
| C[C@@H]1CN([C@H](C)CO)C(=O)c2cc(N(C)C)ccc2O[C@@H]1CN(C)S(=O)(=O)c1cn(C)cn1 | 70.9% (active) |
| CC(=O)N1[C@H](CO)[C@H](c2ccccc2)C12CN(C(=O)c1ccccn1)C2 | 3.27% (inactive) |
| CCCNC(=O)c1cc2c(c(-c3cccc(-c4ccc(C#N)cc4)c3)n1)[C@@H](CCO)N(C(=O)CC)C2 | 4.99% (inactive) |
| CN(C)C(=O)c1cccc(-c2ccc([C@H]3[C@H](CO)N4C(=O)CN(C(=O)Cc5ccccc5)C[C@@H]34)cc2)c1 | 4.14% (inactive) |
| C[C@H]1CN([C@@H](C)CO)C(=O)Cc2cc(NC(=O)Nc3cccc4ccccc34)ccc2O[C@@H]1CN(C)C | 25.6% (active) |
| Cc1cccc(-c2ccc([C@H]3[C@H](CO)N4CCCCN(S(=O)(=O)c5cn(C)cn5)C[C@@H]34)cc2)c1 | -11.9% (inactive) |
| CS(=O)(=O)N1[C@H](C#N)[C@H](c2ccc(C#CC3CCCC3)cc2)[C@H]1CO | 28.9% (active) |
| COc1ccc(-c2csc3ncnc(N4CCN(S(=O)(=O)c5cccc(F)c5)CC4)c23)cc1 | 5.97% (inactive) |
| CCC(=O)N1C[C@H](C)[C@H](OC)CN(C)C(=O)c2ccc(NS(C)(=O)=O)cc2OC[C@H]1C | -1.33% (inactive) |
| CC(C)C(=O)Nc1ccc2c(c1)C(=O)N(C)[C@@H]1CC[C@@H](CC(=O)NCCc3ccccc3)O[C@H]1CO2 | 19% (inactive) |
| C/C=C/c1ccc2c(c1)O[C@@H](CN(C)C(=O)Cc1ccccn1)[C@@H](C)CN([C@H](C)CO)S2(=O)=O | 3.81% (inactive) |
| COc1ccccc1S(=O)(=O)N1CC[C@@H]2[C@H](CO)Nc3ccc(-c4ccccc4F)cc3[C@@H]21 | -1.18% (inactive) |
| COc1ccc(-c2ccccc2[C@H]2[C@@H](CO)N(C(=O)C3CCC3)[C@H]2C#N)cc1 | 70.3% (active) |
| CCCC(=O)Nc1ccc2c(c1)C(=O)N(C)[C@H]1CC[C@@H](CC(=O)NCc3ccccc3)O[C@@H]1CO2 | -7.15% (inactive) |
| C[C@@H]1CN([C@@H](C)CO)C(=O)c2cc(NC(=O)Nc3cccc4ccccc34)ccc2O[C@@H]1CN(C)Cc1ccc(-c2ccccc2)cc1 | 6.66% (inactive) |

| SMILES | CPE inhibition |
| --- | --- |
| C[C@@H]1CN([C@@H](C)CO)C(=O)Cc2cc(NC(=O)Cc3ccccc3)ccc2O[C@@H]1CN(C)C(=O)Nc1ccc2c(c1)OCO2 | -7.53% (inactive) |
| CN(Cc1cccc2ncccc12)C(=O)CC1C(=O)NCCN1Cc1ccc(F)cc1 (configuration not stated) | 2.99% (inactive) |
| COc1ccc(-n2nc3c(c2NC(=O)Cc2cccc(C)c2)CS(=O)C3)cc1 (configuration not stated) | 99.5% (active) |
| C[C@@H]1CN([C@@H](C)CO)C(=O)Cc2cc(NC(=O)C3CCCCC3)ccc2O[C@@H]1CN(C)C(=O)Nc1ccc(C(F)(F)F)cc1 | 2.75% (inactive) |
| O=C(NCC[C@H]1CC[C@H](NC(=O)C2CC2)[C@@H](CO)O1)c1ccc(F)cc1 | -6.48% (inactive) |
| C/C=C/c1cnc2c(c1)C(=O)N([C@H](C)CO)C[C@H](C)[C@@H](CN(C)C(=O)Nc1ccc(C(F)(F)F)cc1)O2 | -8.88% (inactive) |
| CCC(=O)N(C)C[C@@H]1Oc2cc(C#CCOC)ccc2S(=O)(=O)N([C@H](C)CO)C[C@H]1C | -10.5% (inactive) |
| Cc1ccc(F)cc1S(=O)(=O)N[C@@H]1CCN(Cc2ccc(-c3ccccc3)cc2)C1 | -7.61% (inactive) |
| C[C@H]1CN([C@@H](C)CO)C(=O)c2cc(Br)cnc2O[C@H]1CN(C)CC1CCCC1 | 7.93% (inactive) |
| C[C@@H]1CN([C@H](C)CO)S(=O)(=O)c2ccc(C#C[C@@H](C)O)cc2O[C@H]1CN(C)C(=O)CC1CC1 | -1.93% (inactive) |
| C[C@@H]1CCCCO[C@H](CN(C)S(=O)(=O)c2ccc(Cl)cc2)[C@H](C)CN([C@@H](C)CO)C(=O)c2cc(NS(=O)(=O)c3cccs3)ccc2O1 | 63.8% (active) |
| c1ccc(-c2ccc(OCCN3CCOCC3)cc2)cc1 | 27.1% (active) |
| COc1ccc(NC(=O)N(C)C[C@H]2OCCCC[C@@H](C)Oc3ccc(NC(=O)NC4CCCCC4)cc3C(=O)N([C@H](C)CO)C[C@H]2C)cc1 | 9.97% (inactive) |
| Cc1noc(C)c1NC(=O)N(C)C[C@@H]1Oc2ccc(NC(=O)Nc3ccc4c(c3)OCO4)cc2CC(=O)N([C@H](C)CO)C[C@H]1C | 9.34% (inactive) |
| C=CCn1c(-c2ccccc2OCC)n[nH]c1=S | -1.21% (inactive) |
| COCCn1c(SCC(=O)Nc2ccccc2F)nc2c(c1=O)SCC2 | 69.8% (active) |
| Cc1ccccc1S(=O)(=O)N1[C@H](C#N)[C@H](c2ccccc2)[C@H]1CO | 9.21% (inactive) |
| O=C(/C=C/c1ccc2c(c1)OCCO2)c1ccc(O)cc1 | -0.309% (inactive) |
| N#Cc1ccc(-c2ccc([C@@H]3[C@H]4CNC[C@@H]3N4Cc3cc(F)ccc3F)cc2)cc1 | -0.209% (inactive) |
| CC1(C)CN(Cc2cccnc2)C(=O)[C@H]1CC(=O)Nc1ccc(Br)cc1 | 30.1% (active) |
| C[C@H]1CN([C@@H](C)CO)C(=O)c2cccc(NC(=O)Nc3ccc(F)cc3)c2O[C@@H]1CN(C)C(=O)Nc1ccc2c(c1)OCO2 | -3.44% (inactive) |
| C[C@@H]1CCCCO[C@@H](CN(C)C(=O)C2CCCCC2)[C@H](C)CN([C@H](C)CO)C(=O)c2cc(NC(=O)Cc3ccccc3)ccc2O1 | -2.34% (inactive) |
| O=C(NCc1cc(F)cc(C(F)(F)F)c1)C1CCC(=O)N(C2CCCC2)C1 (configuration not stated) | 0.846% (inactive) |
| C[C@@H]1CCCCO[C@@H](CN(C)S(=O)(=O)c2ccc(F)cc2)[C@@H](C)CN([C@@H](C)CO)C(=O)c2cc(NS(=O)(=O)c3cccs3)ccc2O1 | 12.7% (inactive) |

| SMILES | CPE inhibition |
| --- | --- |
| C[C@H](CO)N1C[C@H](C)[C@H](CN(C)Cc2cccc(C(=O)O)c2)Oc2ncc(-c3ccccc3F)cc2C1=O | 5.26% (inactive) |
| CCC(=O)Nc1ccc2c(c1)nc(CCN1CCN(c3ccccn3)CC1)n2C | 0.997% (inactive) |
| COc1ccc(S(=O)(=O)Nc2cccc3c2O[C@@H](CN(C)C(=O)Nc2cccc4ccccc24)[C@H](C)CN([C@@H](C)CO)C3=O)cc1 | -9.92% (inactive) |
| COCC(=O)Nc1ccc2c(c1)[C@@H]1C[C@H](CC(=O)NCc3ccc(Cl)cc3)O[C@H](CO)[C@@H]1O2 | 2.48% (inactive) |
| COc1ccc2c(c1)[C@H]1[C@H](CO2)[C@H](c2ccccc2)[C@]2(C)C(=O)Nc3cc(F)c(F)cc3C(=O)N12 | -1.62% (inactive) |
| CCC(=O)Nc1ccc2c(c1)OC[C@H](C)N(CC1CCOCC1)C[C@@H](C)[C@@H](OC)CN(C)C2=O | -4.88% (inactive) |
| COc1ccc(-c2cn[nH]c2-c2ccc(OC)cc2)cc1 | 4.92% (inactive) |
| C[C@@H](NC(=O)C[C@@H]1CC[C@@H](NC(=O)C2CCOCC2)[C@@H](CO)O1)c1ccccc1 | 11.3% (inactive) |
| O=S(=O)(c1ccccc1)N1CC[C@@H]2[C@H]1c1cc(C#Cc3cccc(F)c3)ccc1N[C@@H]2CO | -8.72% (inactive) |
| C[C@@H]1CN([C@H](C)CO)S(=O)(=O)c2ccc(C#CCC3CCCC3)cc2O[C@H]1CN(C)Cc1ccc(C(=O)O)cc1 | 41.8% (active) |
| Cc1cccc(C)c1OCCN1CCOCC1 | 5.93% (inactive) |
| CCNC(=O)[C@H]1[C@H](CO)[C@H]2Cn3c(cccc3=O)[C@H]2N1C(=O)C1CCCC1 | 3.43% (inactive) |
| COCC(=O)Nc1ccc2c(c1)OC[C@@H](C)N(C(=O)c1cnccn1)C[C@H](C)[C@H](OC)CN(C)C2=O | -10.2% (inactive) |
| C/C=C/c1ccc([C@H]2[C@@H](CO)N[C@@H]2CN(CC)C(=O)CN2CCOCC2)cc1 | -9.22% (inactive) |
| C[C@H](CO)N1C[C@H](C)[C@@H](CN(C)C)Oc2ccc(NS(=O)(=O)c3cccs3)cc2C1=O | -7.81% (inactive) |
| COc1cc(CN2CC3(CN(S(=O)(=O)c4cn(C)cn4)C3)c3c(n(C)c4cc(OC)ccc34)[C@H]2CO)cc(OC)c1 | 58.8% (active) |
| CCCCc1nc2cc(C(=O)NCCc3cnn(C)c3)ccc2o1 | 36% (active) |
| CCC(=O)Nc1ccc2c(c1)OC[C@@H](C)N(Cc1cncnc1)C[C@H](C)[C@@H](OC)CN(C)C2=O | 0.095% (inactive) |
| CCOC(=O)[C@]12CCC=C1N(Cc1ccco1)C(=O)[C@H](CC(=O)N1CCSCC1)C2 | -4% (inactive) |
| Cc1cccc([C@@H]2[C@@H]3C(=O)N(C)C(=O)[C@@H]3[C@@H]3C(=O)Nc4ccccc4C(=O)N23)c1 | 30.1% (active) |
| COc1ccc2sc(-c3ccccc3OC)c(-c3ccc(OCCN4CCCC4)cc3)c2c1 | -8.2% (inactive) |
| CC(=O)N1CC2(C1)[C@@H](c1ccccc1)[C@@H](CO)N2C(=O)c1cnccn1 | -5.39% (inactive) |
| COc1ccc(/C=C/C(=O)c2ccc(OC)cc2O)cc1 | 64.1% (active) |
| O=C([C@H]1[C@H](CO)[C@H]2Cn3c(ccc(C4=CCCC4)c3=O)[C@@H]1N2C(=O)c1ccncc1)N1CCCCC1 | -10.6% (inactive) |
